Drawing on PubChem BioAssay (Tox21), this text covers outcome and Potency for 13 molecules.

Unmarked numbers belong to inactive results. Inconclusive results are not listed. Activity calls are given as the source filed them. Unless noted, the call rests on the fitted dose curve; in most records, active means well fitted curve in the direction sought with a large enough effect in the repeat runs; inconclusive means weak or mixed curves; inactive means no such curve, though single readings can be large; an effect the other way counts as inactive or inconclusive.

The nature of test [1]: qHTS assay to test for compound auto fluorescence at 535 nm (green) in HEK293 cells (AID 720680). (qHTS replaces the single test concentration by a dilution series.)
A short description of test [2]: qHTS assay to test for compound auto fluorescence at 460 nm (blue) in HEK293 cell free culture (AID 720681). An outline of the steps:
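Blue fluorescence (Ex 405/Em 460 nm, triamterene-equivalent) was read immediately after pin transfer of compound or DMSO into medium (DMEM, 10% FBS) without cells.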

Test [3] can be described thus: qHTS assay to test for compound auto fluorescence at 535 nm (green) in HEK293 cell free culture (AID 720682). In outline:
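Using fluorescein as calibrant, autofluorescence was quantified at 485/535 nm in cell-free DMEM containing 10% FBS after pintool addition of compound or vehicle.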

A short description of test [4]: qHTS assay to test for compound auto fluorescence at 590 nm (red) in HEK293 cell free culture (AID 720683). An outline of the steps: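 Red-channel autofluorescence of compounds in culture medium (DMEM, 10% FBS), no cells, measured at 540/590 nm. Rose Bengal sodium is the reference fluorophore for equivalence.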
The nature of test [5]: qHTS assay to test for compound auto fluorescence at 590 nm (red) in HepG2 cell free culture (AID 720684). An outline of the steps: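 No cells present: MEM + 10% FBS only. Compound pinned in, red label read (540/590 nm). Activity = fluorescence equivalent to Rose Bengal sodium.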
A short description of test [6]: qHTS assay to test for compound auto fluorescence at 460 nm (blue) in HepG2 cell free culture (AID 720685). In outline: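 Cell-free plates of MEM plus 10% FBS received 23 nL compound or DMSO vehicle; blue-channel (405/460 nm) intensity scored against triamterene as reference fluorophore.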
Test [7] in a line: qHTS assay to test for compound auto fluorescence at 535 nm (green) in HepG2 cell free culture (AID 720686).
The nature of test [8]: qHTS assay to test for compound auto fluorescence at 460 nm (blue) in HepG2 cells (AID 720687). In outline: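 Blue-channel autofluorescence (Ex/Em 405/460 nm, triamterene-equivalent) was measured after 1 hr compound exposure at 37 C, 5% CO2. Cells were HepG2, plated overnight at 37 C in MEM plus 10% FBS.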
For test [9], the target named is Glucocorticoid receptor (Homo sapiens) (UniProt P04150). The experiment in a line: qHTS assay to identify small molecule agonists of the glucocorticoid receptor (GR) signaling pathway (AID 720691; active means well fitted activation curve with a large enough effect in the signal ratio in the repeat runs, not every such curve was filed as active; the % refers to the signal ratio). An outline of the steps: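 Measures GR pathway activation through a GRE-beta-lactamase reporter stably integrated in HeLa cells, with 18 h compound treatment at 37 C and fluorescence detection using a FRET substrate.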

Test [10] shares this target. As to the kind of experiment: qHTS assay to identify small molecule antagonists of the glucocorticoid receptor (GR) signaling pathway (AID 720692; active means well fitted inhibition curve with a large enough effect in the signal ratio in the repeat runs, not every such curve was filed as active; the % refers to the signal ratio). In outline: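 Tox21 10K library screened in concentration-response for blockade of dexamethasone (5 nM final)-induced GRE-bla reporter activity in HeLa cells; 18 h treatment, fluorescence read.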
Test [11] in a line: qHTS assay for identifying genotoxic compounds that show differential cytotoxicity against isogenic chicken DT40 cell lines with known DNA damage response pathways - wild type cell line (AID 743012). Further: nearly all actives have a fitted effect of over 60% in size. Further: potency means the concentration at half of the fitted maximal effect. In outline:
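Endpoint: CellTiter-Glo luminescence, 30 min RT. Cells: wild type DT40, 300/well. Exposure: compounds in DMSO, 40 h, 37 C/5% CO2, after ~0.5 h pre-incubation.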

A short description of test [12]: qHTS assay for identifying genotoxic compounds that show differential cytotoxicity against isogenic chicken DT40 cell lines with known DNA damage response pathways - Rev3 mutant cell line (AID 743014). Further: nearly all actives have a fitted effect of over 55% in size. Further: potency means the concentration at half of the fitted maximal effect.
Test [13] can be described thus: qHTS assay for identifying genotoxic compounds that show differential cytotoxicity against isogenic chicken DT40 cell lines with known DNA damage response pathways - Rad54/Ku70 mutant cell line (AID 743015). Further: nearly all actives have a fitted effect of over 60% in size. Further: potency means the concentration at half of the fitted maximal effect.
Test [14] can be described thus: qHTS assay to identify small molecule antagonists of the androgen receptor (AR) signaling pathway - cell viability counter screen (AID 743033; further: nearly all actives have a fitted effect of over 45% in size).
The nature of test [15]: qHTS assay to identify small molecule antagonists of the androgen receptor (AR) signaling pathway using the MDA cell line - cell viability counter screen (AID 743041; further: nearly all actives have a fitted effect of over 45% in size). An outline of the steps:
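Using the breast carcinoma line MDA-kb2 AR-luc, test chemicals were co-incubated with R1881 for 16 h; CellTiter-Fluor reagent, added at 15.5 h, provided a fluorescence measure of live cells.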

Test [16] is described as follows: qHTS assay to identify small molecule antagonists of the glucocorticoid receptor (GR) signaling pathway - cell viability counter screen (AID 720693). Further: nearly all actives have a fitted effect of over 55% in size.
For test [17], the target named is Androgen receptor (Homo sapiens) (UniProt P10275). As to the kind of experiment: qHTS assay to identify small molecule antagonists of the androgen receptor (AR) signaling pathway (AID 743035; active means well fitted inhibition curve with a large enough effect in the signal ratio in the repeat runs, not every such curve was filed as active; the % refers to the signal ratio). In outline: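 R1881 agonist challenge of a HEK293 UAS-beta-lactamase AR reporter line in the presence of compound (16 h, 37C); signal taken as FRET fluorescence after 2 h with LiveBLAzer B/G substrate at room temperature.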

For test [18] the target is unchanged. The experiment in a line: qHTS assay to identify small molecule agonists of the androgen receptor (AR) signaling pathway (AID 743036; active means well fitted activation curve with a large enough effect in the signal ratio in the repeat runs, with a control signal flat, not every such curve was filed as active; the % refers to the signal ratio). In outline: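 In this Tox21 qHTS, 2,000 HEK293 AR-bla cells per well were incubated with compounds for 16 h at 37C and 5% CO2. Fluorescence intensity was recorded 2 h after adding LiveBLAzer B/G FRET substrate at room temperature.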

For test [19] the target is unchanged. As to the kind of experiment: qHTS assay to identify small molecule agonists of the androgen receptor (AR) signaling pathway using the MDA cell line (AID 743040; further: nearly all actives have a fitted effect of over 20% in size). An outline of the steps: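 Stable MMTV-luciferase reporter in MDA-kb2 cells; note the promoter carries GR as well as AR response elements. 16 h compound treatment, 37C, 0% CO2; ONE-Glo luminescence endpoint.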

Test [20] has the same target. As to the kind of experiment: qHTS assay to identify small molecule antagonists of the androgen receptor (AR) signaling pathway using the MDA cell line (AID 743042; further: nearly all actives have a fitted effect of over 55% in size). An outline of the steps: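 Antagonist mode: compounds plus R1881 agonist added to MDA-kb2 AR-luc cells, incubated 16 h at 37C. Luciferase reporter luminescence quantified, with multiplexed CellTiter-Fluor readout for cell viability.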

Chain of Androgen receptor (Homo sapiens) (P10275 whole entry, looked up): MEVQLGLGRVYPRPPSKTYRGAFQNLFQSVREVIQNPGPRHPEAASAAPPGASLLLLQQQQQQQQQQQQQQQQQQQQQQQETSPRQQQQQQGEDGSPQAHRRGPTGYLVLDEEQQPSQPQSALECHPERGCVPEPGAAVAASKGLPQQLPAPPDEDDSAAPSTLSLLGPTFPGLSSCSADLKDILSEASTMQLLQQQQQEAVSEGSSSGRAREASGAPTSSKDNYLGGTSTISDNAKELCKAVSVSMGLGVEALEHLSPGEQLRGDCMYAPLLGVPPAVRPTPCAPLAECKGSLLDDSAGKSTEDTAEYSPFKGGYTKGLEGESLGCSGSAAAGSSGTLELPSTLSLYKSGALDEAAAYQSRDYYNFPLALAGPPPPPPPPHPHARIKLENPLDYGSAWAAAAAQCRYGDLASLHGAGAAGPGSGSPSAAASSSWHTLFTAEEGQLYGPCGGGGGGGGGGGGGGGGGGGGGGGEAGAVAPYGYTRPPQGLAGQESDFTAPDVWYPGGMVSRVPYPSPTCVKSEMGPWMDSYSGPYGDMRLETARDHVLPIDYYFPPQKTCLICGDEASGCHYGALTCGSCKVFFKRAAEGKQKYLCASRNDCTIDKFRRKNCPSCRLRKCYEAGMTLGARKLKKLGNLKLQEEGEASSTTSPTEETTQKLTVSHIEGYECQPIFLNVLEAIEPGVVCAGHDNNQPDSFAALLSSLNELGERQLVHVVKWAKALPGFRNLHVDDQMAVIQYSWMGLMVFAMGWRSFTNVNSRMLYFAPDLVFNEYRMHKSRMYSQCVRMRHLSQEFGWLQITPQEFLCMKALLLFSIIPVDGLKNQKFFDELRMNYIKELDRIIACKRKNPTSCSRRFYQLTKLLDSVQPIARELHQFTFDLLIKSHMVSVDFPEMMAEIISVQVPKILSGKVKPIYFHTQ
Chain of Glucocorticoid receptor (Homo sapiens) (P04150 whole entry, looked up): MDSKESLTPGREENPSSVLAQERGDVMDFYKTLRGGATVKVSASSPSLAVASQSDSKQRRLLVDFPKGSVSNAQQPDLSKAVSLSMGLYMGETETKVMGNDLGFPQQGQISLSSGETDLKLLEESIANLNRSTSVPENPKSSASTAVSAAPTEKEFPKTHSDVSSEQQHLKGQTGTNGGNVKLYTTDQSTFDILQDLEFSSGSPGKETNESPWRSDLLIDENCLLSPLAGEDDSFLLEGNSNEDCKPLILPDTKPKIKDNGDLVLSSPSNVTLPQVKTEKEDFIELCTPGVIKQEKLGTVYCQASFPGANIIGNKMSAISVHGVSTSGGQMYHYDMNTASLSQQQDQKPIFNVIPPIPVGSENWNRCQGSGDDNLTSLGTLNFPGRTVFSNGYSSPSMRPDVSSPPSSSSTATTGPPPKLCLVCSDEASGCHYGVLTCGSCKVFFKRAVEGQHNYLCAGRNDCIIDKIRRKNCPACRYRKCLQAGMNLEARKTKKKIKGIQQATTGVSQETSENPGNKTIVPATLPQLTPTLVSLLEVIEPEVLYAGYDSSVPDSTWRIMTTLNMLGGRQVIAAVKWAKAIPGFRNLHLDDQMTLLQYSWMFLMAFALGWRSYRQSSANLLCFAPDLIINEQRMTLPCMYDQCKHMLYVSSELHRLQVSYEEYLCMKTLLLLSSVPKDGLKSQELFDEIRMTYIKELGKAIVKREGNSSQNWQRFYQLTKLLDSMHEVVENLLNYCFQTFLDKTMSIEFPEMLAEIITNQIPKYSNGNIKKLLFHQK

For the molecule `O=C(O)C[C@H](NC(=O)OCc1ccccc1)C(=O)O`, the outcome in test [1], in test [3], in [4], in test [5] and in test [7] was inactive. Moreover, the Potency entry in [2], in test [6], in [8], in test [9], in [10] and in test [11] was “inactive” throughout. Besides, the Potency entry in test [12], in [13], in test [14] and in test [15] was “inactive” each time.
For the molecule `CN(C)CCC=C1c2ccccc2C=Cc2ccccc21`, the molecule was called inactive in [1], in test [3], in [4], in test [5] and in test [7]. Besides, the Potency result in test [2], in test [6], in test [8], in test [9], in test [16] and in test [15] was “inactive” in each case. For the same molecule, the Potency is 8.41 µM (active) in test [11], 8.41 µM (active) in [12] and 10.6 µM (active) in test [13].
Consider `O=C1CCCCCCCCCCOCCCCO1`, for which the result in [1], in [3], in test [4], in [5] and in [7] was inactive. Moreover, the Potency result in [2], in test [6], in [8], in test [9], in test [10] and in [11] was “inactive” in each case. The Potency result in [15] was “inactive”.
Turning to `CC(C)Nc1cccnc1N1CCN(C(=O)c2cc3cc(NS(C)(=O)=O)ccc3[nH]2)CC1`, the call in [1], in test [3], in test [4], in test [5] and in [7] was inactive. The Potency entry in test [2], in test [6], in test [8], in test [9], in test [16] and in test [12] was “inactive” in each case. Besides, the Potency result in test [14] and in test [15] was “inactive” throughout.
As for `C=CC(=O)[O-].C=CC(=O)[O-].[Zn+2]`, the call in test [1], in [3], in test [4], in [5] and in [7] was inactive. Also, the Potency result in test [2], in test [6], in [8], in test [9], in [10] and in [11] was “inactive” throughout. Also, the Potency entry in test [12], in test [13], in [14] and in test [15] was “inactive” in each case.
With `O=C(/C=C/c1ccccc1)OCCc1ccccc1`, the molecule was classed as inactive in [1], in test [3], in test [4], in test [5], in test [7] and in [18]. In addition, in [19], the molecule was called inactive. In addition, the Potency result in [2], in test [6], in [8], in test [9], in test [11] and in [12] was “inactive” in each case. The Potency result in test [13], in test [14], in test [17], in test [15] and in test [20] was “inactive” in each case.
For the molecule `Clc1ccc(Nc2nnc(Cc3ccncc3)c3ccccc23)cc1`, the molecule was classed as inactive in test [1], in test [3], in [4], in [5] and in test [7]. The Potency result in test [2], in test [6], in [8], in [9], in test [16] and in [14] was “inactive” in each case. Moreover, the Potency result in test [15] is “inactive”. For the same molecule, the Potency was 29.8 µM (active) in test [11] and 26.6 µM (active) in test [13].
`Oc1cccc(Nc2ccccc2)c1`: the call in [1], in test [3], in [4], in test [5] and in test [7] was inactive. The Potency result in test [2], in [6], in test [8], in test [9], in test [16] and in test [11] was “inactive” throughout. The Potency result in test [14] and in test [15] was “inactive” throughout.
Consider `CC(=O)OCCN(CCOC(C)=O)c1ccc(N=Nc2ccc([N+](=O)[O-])cc2C#N)cc1`, for which the outcome in test [1], in test [3], in test [4], in [5] and in test [7] was inactive. The Potency result in test [2], in [6], in [8], in test [9], in test [16] and in [14] was “inactive” throughout. Further, the Potency entry in test [15] is “inactive”. Further, the Potency is 61.1 µM (active) in test [11], 30.6 µM (active) in [12] and 30.6 µM (active) in test [13].
For the molecule `CO[C@]1(NC(=O)CSC(F)F)C(=O)N2C(C(=O)O)=C(CSc3nnnn3CCO)CO[C@H]21`, the result in test [1], in test [3], in [4], in test [5] and in [7] was inactive. Further, the Potency result in test [2], in test [6], in test [8], in test [9], in [10] and in [11] was “inactive” in each case. Besides, the Potency entry in [12], in [13], in test [14] and in test [15] was “inactive” each time.
Take `Nc1ccc(N=Nc2ccccc2)c(N)c1`: the result in test [1], in [3], in test [4], in [5] and in test [7] was inactive. The Potency entry in test [2], in test [6], in [8], in [9], in [16] and in test [14] was “inactive” throughout. For the same molecule, in test [15], the Potency entry is “inactive”. Also, the Potency was 53.3 µM (active) in test [11], 53.3 µM (active) in [12] and 59.8 µM (active) in [13].
On to `O=C=Nc1ccc(Cl)c(Cl)c1`, for which the molecule was called inactive in [1], in test [3], in [4], in test [5] and in test [7]. In addition, the Potency result in test [2], in test [6], in [8], in test [16], in [13] and in [14] was “inactive” in each case. In test [15], the Potency entry was “inactive”.
Consider `C[C@H]1c2cccc(O)c2C(O)=C2C(=O)[C@]3(O)C(O)=C(C(N)=O)C(=O)[C@@H](N(C)C)[C@@H]3[C@@H](O)[C@@H]21`, for which the molecule was called inactive in [1], in test [3], in test [4], in [5], in test [7] and in [19]. In addition, the Potency result in [2], in test [6], in test [8], in test [9], in test [14] and in test [17] was “inactive” in each case. In addition, the Potency result in test [15] and in [20] was “inactive” in each case.
